Compounds without any hit were thinned out: in the full panel of roughly 83,000, 20% have a hit.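 Single-concentration screen, 48 h exposure, 96-well plates. Endpoint: percent growth. Below 10 = active.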 A number with no mark means an inactive call. The source made the active and inactive calls.
The compounds below were run on UO-31 renal (assay: NCI-60 one-dose screen, 48 h (100 = growth as untreated, 0 = no growth, -100 = all killed)). Details: 10 µM.

Compound | growth
N#Cc1c(NC(=O)c2ccc(C(O)(C(F)(F)F)C(F)(F)F)cc2)sc2c1CCC(=O)C2 | -98.8% (active)
Cn1cc(-c2cc(N)n3nc(-c4c[nH]c5ccc(Br)cc45)cc3n2)c2cc(Br)cnc21 | -70.9% (active)
COc1cc2c(cc1OC)CN(CCCCOc1cc(O)c3c(=O)cc(-c4ccccc4)oc3c1)CC2 | 51%
N#Cc1c(NC(=O)c2ccc(C(F)(F)F)cc2C(F)(F)F)sc2c1CCC(=O)C2 | -99.7% (active)
O=c1cc(-c2ccccc2)oc2cc(OCCCCNCc3ccccc3)cc(O)c12 | 37%
CC1=N/C(=C\c2ccc(N(C)C)cc2)C(=O)N1CCc1ccc(S(N)(=O)=O)cc1 | 87.9%
CC(=O)OC[C@@]1(C)C2CC[C@]3(C)C(CC=C4C5CC(C)(C)CC[C@]5(C(=O)Nc5ccccc5)CC[C@]43C)[C@@]2(C)C[C@@H](OC(C)=O)[C@@H]1OC(C)=O (stereo partly specified) | 33.1%
O=c1cc(-c2ccccc2)oc2cc(OCCCNCc3ccccc3)cc(O)c12 | -9.86% (active)
COc1ccc(C(=O)Nc2sc3c(c2C#N)CCC(=O)C3)cc1C(F)(F)F | -18.2% (active)
Cc1cc(C(F)(F)F)ccc1C(=O)Nc1sc2c(c1C#N)CCC(=O)C2 | -98% (active)
C/C(=C\CSc1ccccc1C(=O)O)CCCC(C)CCCC(C)CCCC(C)C (stereo unspecified) | 49.5%
COc1ccc2[nH]c(=O)c(CSc3cccc(N)c3)cc2c1 | 56.8%
Cn1cc(-c2cc(N)n3nc(-c4c[nH]c5ccc(Br)cc45)cc3n2)c2cccnc21 | -78.8% (active)
COc1ccc(OC)c(/C=N/NC(=O)c2ccc3nc(-c4ccc(Cl)cc4)[nH]c3c2)c1 | 68%
COc1cc(OC(F)(F)F)ccc1C(=O)Nc1sc2c(c1C#N)CCC(=O)C2 | 62.4%
COc1cccc(/C=N/NC(=O)c2ccc3nc(-c4ccc(Cl)cc4)[nH]c3c2)c1O | -2.17% (active)
COc1cccc(/C=C2\N=C(C)N(CCc3ccc(S(N)(=O)=O)cc3)C2=O)c1 | 90.9%
CN(C(=O)c1ccc(C(F)(F)F)cc1C(F)(F)F)c1sc2c(c1C#N)CCC(=O)C2 | 62.4%
N#Cc1c(NC(=O)c2cccc(C(F)(F)F)c2)sc2c1CCC(O)=C2 | 17.6%
COc1cc(/C=N/NC(=O)c2ccc3nc(-c4ccc(Cl)cc4)[nH]c3c2)cc(OC)c1OC | 58.9%
N#Cc1c(NC(=O)c2ccc(C(F)(F)F)cc2)sc2c1CCC(O)=C2 | 23.9%
